Only some compounds are listed: those with a hit (about 31% of all), similar ones and a draw of the others.
CYP2C9 activ – CYP2C9 (human) activation; P11712; recombinant CYP2C9, luciferin-H conversion, luminescence; active compounds read high; factor 1 = untreated enzyme, 0 = blocked; activation factor at 5 µM; hit rate 1.4% among 96,000; AID 1024;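 active = activation factor of 2 or more for CYP2C9 at a 5 µM dose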
Target sequence (P11712 whole entry, looked up): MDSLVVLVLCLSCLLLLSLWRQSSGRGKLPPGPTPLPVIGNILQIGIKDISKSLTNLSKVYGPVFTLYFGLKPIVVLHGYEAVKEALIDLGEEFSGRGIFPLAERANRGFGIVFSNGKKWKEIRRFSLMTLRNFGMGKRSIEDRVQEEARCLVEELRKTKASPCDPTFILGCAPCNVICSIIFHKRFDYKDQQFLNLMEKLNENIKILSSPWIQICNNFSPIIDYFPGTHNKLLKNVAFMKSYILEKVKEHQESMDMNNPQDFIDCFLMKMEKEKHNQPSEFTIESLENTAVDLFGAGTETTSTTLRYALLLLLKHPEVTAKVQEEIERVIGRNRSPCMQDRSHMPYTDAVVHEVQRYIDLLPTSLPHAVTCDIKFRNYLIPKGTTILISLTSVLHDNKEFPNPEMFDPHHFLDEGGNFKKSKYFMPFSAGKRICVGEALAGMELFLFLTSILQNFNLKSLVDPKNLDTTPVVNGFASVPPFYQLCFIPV
CYP2C19 inh – blocks human cytochrome P450 2C19 | P33261 | inhibition, % at 5 µM | hit rate 21% among 96,000 | CYP2C19 Supersomes, luciferin-H EGE luminescence, 30 min | AID 778;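 active = CYP2C19 inhibition above a set limit at 5 µM in the primary screen, cut at about 50% in these data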
CYP2C19 act – cytochrome P450 2C19 (human) activation; activation factor at 5 µM; AID 1025; recombinant CYP2C19, luciferin-H EGE luminescence; active compounds read high; 0 = fully inhibited enzyme, 1 = untreated enzyme; 96,000 tested, under 10 active;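 active = activation factor of at least 2 at 5 µM in the primary screen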
CYP2C9 inhib – inhibitors of human CYP2C9; inhibition, % at 5 µM; AID 777; CYP2C9 Supersomes, luciferin-H conversion, luminescence; hit rate 20% among 96,000;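 active = blocking of liver enzyme CYP2C9 beyond about 50% at 5 µM, limit read from the data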
PLAP act – human PLAP activation; purified PLAP enzyme, luminescent substrate read-out; active compounds read high; activation fold at 20 µM; hit rate 1.2% among 96,000; in the data active = activation fold above about 2
Hits are given with their value; – = inactive; · = no result shown.

SMILES	CYP2C9 activ	CYP2C19 inh	CYP2C19 act	CYP2C9 inhib	PLAP act
COc1ccc(C(=O)NC(=S)NCc2ccccc2)cc1	–	–	–	–	–
CCOc1ccc(C(=O)NC(=S)N(Cc2ccccc2)Cc2ccccc2)cc1	–	–	–	52.9	–
Cc1ccc(S(=O)(=O)c2c(C)nn(C(C)(C)C)c2OC(=O)c2cccs2)cc1	–	94	–	90	–
CCOC(=O)c1c(C)[nH]c(C(=O)CSc2nnc(CC(C)c3ccccc3)o2)c1C (configuration not stated)	–	–	–	71	·
c1ccc2c(c1)oc1c(Nc3ccc4c(c3)OCCO4)ncnc12	–	–	–	–	–
CN(c1ccccc1)S(=O)(=O)c1cc(C(=O)c2nccn2C)ccc1Cl	–	99	–	91	–
Cc1csc(NC(=O)CSc2nnc(-c3ccncc3)o2)n1	–	55	–	–	–
Oc1ccc(C=NCC2COc3ccccc3O2)cc1 (configuration not stated)	–	–	–	–	–
O=C(c1ccco1)N1CCN(CC(O)COc2ccc3oc4ccccc4c3c2)CC1 (configuration not stated)	–	–	–	50.7	–
CCOC(=O)c1ccc(-n2[nH]c(-c3ccccc3)cc2=O)cc1	–	–	–	–	–
CC(=O)COc1ccc2c3c(c(=O)oc2c1)CCCC3	–	64.3	–	–	–
CC1Cc2ccccc2N1S(=O)(=O)c1cnc[nH]1 (configuration not stated)	–	92	–	98	–
C=CCn1c(SCC(=O)Nc2nc(C)cs2)nnc1C(CO)NC(=O)c1ccccc1 (configuration not stated)	–	–	–	–	–
CC1CCCC(NC(=O)COC(=O)CCC2CCCC2)C1C (configuration not stated)	–	–	–	64	–
CCCCc1c(O)c2ccccc2[nH]c1=O	–	–	–	–	–
CCOc1cccc(OCCOCCN2CCCC2)c1	–	–	–	–	–
Cc1ccc(CCNC(=O)c2ccc(CS(=O)(=O)Cc3ccccc3F)o2)cc1	–	75	–	98	–
CCC1Sc2ccccc2N(CC(=O)NCCC(C)C)C1=O (configuration not stated)	–	–	–	–	–
O=C(c1ccncc1)c1ccc(Br)cc1	–	–	–	62	–
O=C(c1ccccc1OCc1ccccc1Br)N1CCN(c2ncccn2)CC1	–	97	–	99	–
Cc1cc(Br)ccc1NC(=O)CN1C(=O)C2C3CC(c4ccccc4)C(C3)C2C1=O (configuration not stated)	–	–	–	68	–
CCSc1nnc(NC(=O)c2c(-c3ccccc3Cl)noc2C)s1	–	100	–	95	–
Cc1ccc(NC(=S)NNC(=O)Cn2nc([N+](=O)[O-])cc2C)cc1	–	–	–	–	2
CCc1ccc(N2CC(C(=O)Nc3nnc(CC)s3)CC2=O)cc1 (configuration not stated)	–	–	–	–	–
O=C(c1cc2cc(Br)ccc2oc1=O)N1CCCC1	–	–	–	–	–
SMILES	CYP2C9 activ	CYP2C19 inh	CYP2C19 act	CYP2C9 inhib	PLAP act
Cc1ccc(S(=O)(=O)N(C)c2ccc(C(=O)N3CCC(C(N)=O)CC3)cc2)cc1	–	–	–	–	–
Cc1cccc2sc(NC(=O)CCNS(=O)(=O)c3cccs3)nc12	–	82	–	78	–
CCOC(=O)C1CCCN(C(=S)Nc2ccc(C)cc2C)C1 (configuration not stated)	–	83.5	–	–	–
COc1ccc(C2/C(=C(\O)c3ccc4c(c3)OCCO4)C(=O)C(=O)N2CCCN(C)C)c(OC)c1 (configuration not stated)	–	–	–	–	–
CCOC(=O)N1CCN(CCC(=O)Nc2ccc(C)c(Br)c2)CC1	–	–	–	–	–
CCN1C(=O)/C(=C/c2cccs2)N(C)C1=S	–	67.1	–	50.7	–
COC(=O)C1=C(O)/C(=C\c2ccc(O)c(OC)c2)N=C1C	–	–	–	–	–
CC(=O)Nc1ccc(-n2nnnc2SCC(=O)N2CCN(C(=O)c3ccco3)CC2)cc1	–	–	–	–	–
Cn1c(SCc2cnc(-c3ccccc3)s2)nnc1C1COc2ccccc2O1 (configuration not stated)	–	90.2	–	–	–
CCc1ccc(-c2nc(CSCC(=O)N3CCN(c4ccccn4)CC3)c(C)o2)cc1	–	–	–	64	–
O=C(O)c1cc(-c2ccco2)nc2ccc(Br)cc12	–	–	–	–	–
COc1ccc(-c2cn(/N=C/c3ccc(Cl)cc3Cl)c(N)n2)cc1	–	74.5	–	71.5	–
CCOc1ccc(NC(=O)CSc2n[nH]c(=O)n2-c2ccccc2)cc1	–	–	–	–	–
Cc1cccc(NC(=S)NC2CC3CCC(C2)N3Cc2ccco2)c1 (configuration not stated)	–	–	–	–	–
CCCc1c(C)[nH]c2ccccc2c1=O	3.2	–	–	–	–
C=CCSc1nnc(-c2cc3c(s2)-c2ccccc2CC3)o1	–	–	–	–	–
CCOC(=O)c1cc2cc(CC(=O)c3ccc(OCC)cc3O)ccc2o1	–	69	–	54	–
Cc1c(NC(=O)CSc2nnc3c4ccccc4n(CCc4ccccc4)c3n2)c(=O)n(-c2ccccc2)n1C	–	–	–	–	–
CCCCC1CC(C)(C(=O)CSc2nc3ccccc3s2)OC1=O (configuration not stated)	–	–	–	78	–
COC(=O)c1ccc(NC(=S)Nc2ccc3ccccc3c2)cc1	–	–	–	–	–
Cc1cc(C)n(C(=O)c2ccc(S(=O)(=O)NCC3CCCO3)cc2)n1 (configuration not stated)	–	–	–	58	–
COc1ccccc1C1CC(c2ccc(F)cc2)Nc2ncnn21 (configuration not stated)	–	–	–	–	–
CCc1ccc(NC(=O)Cn2nc(C(F)(F)F)c3c2CCC3)cc1	·	·	·	·	–
O=C(CCNc1ccc(F)cc1)c1ccco1	–	65.0	–	–	–
COc1cccc(C(CC(=O)NCc2ccco2)NS(=O)(=O)c2ccc(C)cc2)c1OC (configuration not stated)	–	81	–	–	–
SMILES	CYP2C9 activ	CYP2C19 inh	CYP2C19 act	CYP2C9 inhib	PLAP act
Cc1cc2ncn(/N=C/c3cccnc3)c2cc1C	–	–	–	–	–
Cc1sc2ncnc(NCc3ccco3)c2c1C	–	78	–	61	–
COc1ccc(OCc2nc(N)nc(Nc3ccccc3)n2)cc1	–	67.5	–	69.9	–
Cc1ccc(CNC(=O)CCC(=O)c2cccs2)cc1	–	85.1	–	–	–
Cc1cc(C)n(C(=O)c2ccc(S(=O)(=O)N3CCOCC3)cc2)n1	–	–	–	53	–
CCOc1cc(C(=O)O/N=C(\N)c2ccc([N+](=O)[O-])cc2)cc(OCC)c1OCC	–	–	–	–	–
CCC(=O)c1cc2c(cc1NC(=O)C(C)C)OCCO2	–	–	–	–	–
Cc1cc(S(=O)(=O)Nc2ccc(C(=O)N3CCN(C(=O)c4ccco4)CC3)cc2)ccc1F	–	–	–	–	–
CCS(=O)(=O)NCC(c1cccnc1)N1CCN(c2ccc(F)cc2)CC1 (configuration not stated)	–	–	–	–	–

Assay outcomes as filed in PubChem.
